Screens as filed in PubChem BioAssay.
B2AR arrestin – qHTS assay of beta-arrestin-biased ligands of beta2-adrenergic receptor. 0.02% of 330,000 active. beta-arrestin recruitment to beta2AR, cell-based reporter. Beta-2 adrenergic receptor (Homo sapiens), P07550. Potency, µM (highest dose often 46.1 µM), hits mostly activators; also: nearly all actives have a fitted effect of over 65% in size
RXFP1 agonist – qHTS Assay for Agonists of the Relaxin Receptor RXFP1. HEK293T-RXFP1 cAMP TR-FRET, 30 min; response scale: percent of porcine relaxin response, buffer zero. 0.3% of 370,000 active. Potency, µM (series often up to 57.5 µM), hits mostly activators; also: nearly all actives have a fitted effect of over 60% in size
Target sequence (Q9HBX9 whole entry, looked up): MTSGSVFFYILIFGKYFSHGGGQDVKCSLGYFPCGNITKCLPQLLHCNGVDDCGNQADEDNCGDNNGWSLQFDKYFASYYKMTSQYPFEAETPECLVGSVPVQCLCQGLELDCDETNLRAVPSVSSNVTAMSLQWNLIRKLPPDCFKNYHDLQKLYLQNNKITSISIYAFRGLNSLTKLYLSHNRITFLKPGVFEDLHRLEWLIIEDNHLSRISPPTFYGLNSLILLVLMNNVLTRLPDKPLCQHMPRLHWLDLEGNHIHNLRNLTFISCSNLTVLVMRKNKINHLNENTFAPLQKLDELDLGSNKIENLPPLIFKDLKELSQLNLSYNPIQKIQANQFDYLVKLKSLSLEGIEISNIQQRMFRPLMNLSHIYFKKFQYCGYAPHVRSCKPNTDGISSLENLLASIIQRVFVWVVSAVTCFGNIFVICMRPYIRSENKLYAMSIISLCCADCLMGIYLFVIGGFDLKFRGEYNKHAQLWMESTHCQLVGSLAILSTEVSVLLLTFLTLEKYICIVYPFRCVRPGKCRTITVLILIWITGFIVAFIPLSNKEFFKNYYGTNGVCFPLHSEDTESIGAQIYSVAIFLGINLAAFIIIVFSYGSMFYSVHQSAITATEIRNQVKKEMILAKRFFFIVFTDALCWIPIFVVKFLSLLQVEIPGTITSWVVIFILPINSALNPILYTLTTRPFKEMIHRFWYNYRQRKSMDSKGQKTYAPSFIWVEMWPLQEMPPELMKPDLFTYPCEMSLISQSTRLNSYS
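cAMP rise read by TR-FRET after 30 min, 37C compound exposure (up to 58 uM) in RXFP1-transfected HEK293 cells with Ro 20174 present. EC50 from Hill-equation fits, with 29 nM porcine relaxin as 100% and buffer as basal.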
Chronic BCR inh – qHTS Assay to Find Inhibitors of Chronic Active B-Cell Receptor Signaling | ABC-DLBCL IkBa-CBG/CBR reporter, luminescence ratio, 4 h | Potency, µM (series often up to 46.1 µM), usual class: inhibitors | 0.05% of 340,000 active; active = well fitted inhibition curve with a large enough effect in the signal ratio, with a control signal flat, not every such curve was filed as active; inconclusive = small, poorly fitted or top-dose-only effect, or effect the other way, or a change in a side signal; the % refers to the signal ratio
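Compounds up to 46 uM were incubated four hours with TMD8 cells whose green CBG68 luciferase is fused to IkappaBalpha; red CBR luminescence normalised the signal, and concentration-effect curves were fitted to fusion, red and ratio data.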
RXFP1 antagonist – qHTS Assay for Antagonists of the Relaxin Receptor RXFP1; Relaxin receptor 1 (Homo sapiens), Q9HBX9; HEK293-RXFP1, relaxin-stimulated cAMP HTRF, 30 min; stronger effect = lower value; activity change, negative = inhibition, % at 57.5 µM; 0.59% of 350,000 active; AID 1259400, 2018;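 active = activity change of -60% or lower, but not beyond a set lower limit; inconclusive = change between -60% and -40%, or beyond the set limit; inactive = change above -40%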
Of the large screens only hits and unclear results are named; the others gave an inactive call. This is a sample that favours compounds with a hit; in the whole collection about 0.59% have one here. Unless noted, calls follow the shape of the dose curve; as a rule, active = well fitted activation curve with a large enough effect; inconclusive = small, poorly fitted or top-dose-only effect; inactive = flat fitted curve, though single readings scatter.

[O-][n+]1cccc(/C(Cl)=N/OC[C@@H](O)CN2CCCCC2)c1	none (no result: B2AR arrestin, RXFP1 agonist, Chronic BCR inh)
Cc1ccc(-c2c(C(=O)Nc3ccccc3C)c(C)[nH]c(=S)c2C#N)o1	RXFP1 agonist 28.2µM
CC(=O)N(CC(=O)N(C)C)c1ccccc1	none (no result: B2AR arrestin, RXFP1 agonist, Chronic BCR inh)
CN=c1scc(-c2cccs2)n1/N=C/c1ccc(O)c(O)c1O	RXFP1 antagonist -63.3
CCc1sc(C(C2C(=O)CC(C)(C)CC2=O)C2C(=O)CC(C)(C)CC2=O)cc1[N+](=O)[O-]	Chronic BCR inh inconclusive, RXFP1 antagonist -98.4
Brc1ccc(-c2csc(N3CCCCC3)n2)cc1	Chronic BCR inh inconclusive (no result: RXFP1 antagonist)
CCn1c(CN2CCCCC2)nc2cc(NC(=O)c3cccc([N+](=O)[O-])c3)ccc21	none (no result: B2AR arrestin, Chronic BCR inh)
Cc1cccc(Nc2nc(N)c([N+](=O)[O-])c(N3CCC(C)CC3)n2)c1	RXFP1 antagonist -68.7
COc1ccc(-n2c(=O)c3ccc(C(=O)NCc4ccc(C)cc4)cc3n(CC(=O)Nc3ccc(F)cc3)c2=O)cc1	RXFP1 agonist 31.6µM (no result: B2AR arrestin, Chronic BCR inh, RXFP1 antagonist)
Cc1csc2nc(-c3cccc(NC(=O)C(C)C)c3)cn12	none (no result: B2AR arrestin, Chronic BCR inh)
Cc1ccc(-n2nc3c(=O)n(CC(=O)NCCC4=CCCCC4)nc(C)c3c2C)cc1	RXFP1 antagonist -102.5
COc1ccc(CN2C(=O)c3cccnc3C2=O)cc1S(=O)(=O)NC1CCCCC1C (stereo not given)	RXFP1 agonist 25.1µM
COc1cc(-c2noc(-c3ccc(NCc4cccnc4)c([N+](=O)[O-])c3)n2)cc(OC)c1OC	none (no result: B2AR arrestin, Chronic BCR inh, RXFP1 antagonist)
Cc1[nH]c(=S)[nH]c(=O)c1CCOc1ccccc1	RXFP1 antagonist -81.3
O=C(O)CCC(=O)Nc1ccc(C(=O)OCC(=O)c2ccc(Cl)cc2Cl)cc1	Chronic BCR inh inconclusive, RXFP1 antagonist -66.9
COc1ccc2[nH]c3c(Cl)ncnc3c2c1	Chronic BCR inh inconclusive
S=C(Nc1ccc(Cl)c(Cl)c1)NC1CCN(Cc2ccccc2)CC1	Chronic BCR inh inconclusive, RXFP1 antagonist -60.8
CCc1c(CN2CCN(c3cccc(C)c3C)CC2)csc1C	none (no result: B2AR arrestin, Chronic BCR inh)
CCOC(=O)C1CCCN(S(=O)(=O)c2cc(-c3onc(C)c3C)ccc2OC)C1 (stereo not given)	none (no result: B2AR arrestin, Chronic BCR inh)
CCOC(=O)c1ccc(NC(=O)CN2C(=O)c3cccnc3Sc3ccccc32)cc1	none (no result: B2AR arrestin, Chronic BCR inh)
Cc1cc(NC(=O)c2ccc(Cl)cc2)c(C)cc1O	none
Cn1c(=S)[nH]c2c(c1=O)C(C)(C)Cc1ccccc1-2	B2AR arrestin inconclusive, RXFP1 agonist 15.8µM, Chronic BCR inh inconclusive
COc1cc2nc(SCC(=O)Nc3ccc(F)cc3)n3nc(CCn4c(C)nc5ccccc54)nc3c2cc1OC	none (no result: B2AR arrestin, Chronic BCR inh, RXFP1 antagonist)
Cc1ccc(NC(=O)Cn2cc(C(=O)C3CCCCC3)c3ccccc32)cc1	none (no result: B2AR arrestin, Chronic BCR inh)
CN(C)[C@@H](CCOc1cccc2ccccc12)c1ccccc1	none (no result: B2AR arrestin, RXFP1 agonist, Chronic BCR inh)
CCn1c(=S)[nH]c2c(c1=O)C(C)(C)Cc1ccccc1-2	RXFP1 agonist 15.8µM
Cc1[nH]n(-c2ccc([N+](=O)[O-])cc2)c(=O)c1C=NCCN1CCN(C(=O)C(C)C)CC1	RXFP1 agonist 25.1µM, Chronic BCR inh inconclusive
COc1cc2nc(SCC(=O)Nc3cccc(C)c3)n3nc(CCn4c(C)nc5ccccc54)nc3c2cc1OC	RXFP1 agonist 17.8µM (no result: B2AR arrestin, Chronic BCR inh)
CCN(CC)CC(O)Cn1c(C)c(-c2ccccc2)c2cc([N+](=O)[O-])ccc21 (stereo not given)	RXFP1 antagonist -89.4
CCN(CC)c1ccc(NS(=O)(=O)c2ccc3c(c2)CCCN3C(C)=O)c(C)c1	none (no result: B2AR arrestin, Chronic BCR inh)
COc1ccc2[nH]c3c(=S)nc[nH]c3c2c1	RXFP1 agonist 15.8µM
CC1CN(c2ncc(/C=N/NC(=O)c3ccccc3O)s2)CC(C)O1 (stereo not given)	Chronic BCR inh inconclusive, RXFP1 antagonist -72.6
CCCCCCCCOC(=O)CCc1c(C)[nH]c(=S)[nH]c1=O	RXFP1 antagonist -70.1
CCN(C(=O)c1cc(S(=O)(=O)N2CCc3ccccc32)cn1C)c1cccc(C)c1	none (no result: B2AR arrestin, Chronic BCR inh)
COC(=O)c1cc(Cl)ccc1OC	none (no result: B2AR arrestin, RXFP1 agonist, Chronic BCR inh)
COc1cc(C(=O)OCc2cc(=O)n3ccsc3n2)cc(OC)c1OC	none (no result: B2AR arrestin, Chronic BCR inh, RXFP1 antagonist)
CCc1ccc(CNCc2c(C(=O)O)n(Cc3ccc(C)cc3)c3cc(C)ccc23)cc1	none (no result: B2AR arrestin, Chronic BCR inh, RXFP1 antagonist)
COCCN=c1scc(-c2ccco2)n1/N=C/c1ccc(O)c(O)c1O	RXFP1 antagonist -103.8
CC1(C)O[C@@H]2C[C@H]3[C@@H]4CCC5=CC(=O)C=C[C@]5(C)[C@@H]4[C@@H](O)C[C@]3(C)[C@]2(C(=O)CO)O1	none (no result: B2AR arrestin, RXFP1 agonist, Chronic BCR inh)
O=C(C1=C(O)C(=O)N(c2nccs2)C1c1ccccc1)c1cc2ccccc2o1 (stereo not given)	RXFP1 agonist 15.8µM, Chronic BCR inh inconclusive
Cc1ccc(-n2nc3c(=O)n(CC(=O)NCCc4ccc(Cl)cc4)nc(C)c3c2C)cc1	none
COc1ccc(CN2C(=O)c3cccnc3C2=O)cc1S(=O)(=O)N1CCCC(C)C1 (stereo not given)	RXFP1 agonist 7.94µM
COC(=O)CN1C(c2ccccc2O)Nc2ccc(Br)cc2C1c1ccccc1 (stereo not given)	none
CNC(=O)c1c(NC(=O)c2ccco2)sc(C)c1C	RXFP1 antagonist -88.4
Cc1ccnc2nc(C(=O)OCC(=O)NCCc3ccccc3)nn12	none
Cc1cccc(Nc2nc(N)c([N+](=O)[O-])c(N3CC(C)CC(C)C3)n2)c1 (stereo not given)	none
CCOC(=O)C(O)c1ccccc1 (stereo not given)	none (no result: B2AR arrestin, RXFP1 agonist, Chronic BCR inh)
Oc1ccccc1/C=N/Nc1nc2ccccc2o1	B2AR arrestin 14.1µM, Chronic BCR inh inconclusive
CCC(=O)Nc1cc(C(=O)OCC(=O)c2ccc(Cl)cc2Cl)ccc1C	none
O=c1c2ccccc2n2c(-c3ccc(Cl)cc3)nnc2n1CCc1ccccc1	none (no result: B2AR arrestin, Chronic BCR inh)
O=S(=O)(NCCc1csc2nc(-c3ccc(Cl)cc3)nn12)c1cccs1	Chronic BCR inh inconclusive (no result: B2AR arrestin)
CCN(CC)CCN1C(=O)C(O)=C(C(=O)c2cc3ccccc3o2)C1c1cccnc1 (stereo not given)	none
CC1(C)Cc2ccccc2-c2c1c(=O)n(Cc1ccccc1)c1nnnn21	none
C=CCNC(=O)NC(=O)COC(=O)c1nc2nccc(C)n2n1	RXFP1 agonist 15.8µM
C[C@H]1C[C@H](O)c2ccsc2S1(=O)=O	none (no result: B2AR arrestin, RXFP1 agonist, Chronic BCR inh)
C=CCN=c1scc(-c2ccco2)n1/N=C/c1ccc(O)c(O)c1O	RXFP1 antagonist inconclusive
Cc1cc(C(C#N)c2ccc(Cl)cc2)c(Cl)cc1NC(=O)c1cc(I)cc(I)c1O (stereo not given)	Chronic BCR inh inconclusive, RXFP1 antagonist -111.9
Oc1ccc(/C=N/n2c(-c3ccco3)csc2=Nc2cccnc2)c(O)c1	Chronic BCR inh inconclusive, RXFP1 antagonist -61.5
CCc1ccc(/C=C/C(=O)c2ccc(N3CCOCC3)cc2)cc1	RXFP1 antagonist -92.1
Cc1ccc2c(C)c(C(=O)NCCN3CCCC(O)C3)oc2c1C (stereo not given)	RXFP1 antagonist -111.8
O=C(Cn1c(=O)n2nc(-c3cccc(F)c3)nc2c2ccccc21)N1CCN(c2ccccc2F)CC1	RXFP1 agonist inconclusive (no result: B2AR arrestin)
